From the antibiotic and cytotoxicity screens of Wong et al. (2023)
Among all 39,000 compounds or so, about 3,300 (8.5%) were called active. The list comes from a sample in which actives are over-represented; it also holds similar structures and randomly drawn compounds.

Tested on: HepG2
Assay: cytotoxicity call (relative viability < 0.9)
Details: 10 µM

Row | SMILES | cytotoxicity call
1 | C[C@@H]1CN([C@@H](C)CO)C(=O)c2cccc(NC(=O)Nc3ccccc3)c2O[C@@H]1CN(C)C(=O)Nc1ccc(C(F)(F)F)cc1 | inactive
2 | C[C@@H]1CN([C@H](C)CO)C(=O)c2cc(NC(=O)CCCCCC(=O)Nc3ccccc3N)ccc2O[C@@H]1CN(C)Cc1ccc(Oc2ccccc2)cc1 | active
3 | Cc1ccc(S(=O)(=O)N(C)C[C@H]2OCCCC[C@H](C)Oc3ccc(NC(=O)CCC(F)(F)F)cc3C(=O)N([C@H](C)CO)C[C@H]2C)cc1 | inactive
4 | Cn1cnc(CCNC(=O)C[C@H]2CC[C@@H]3[C@H](COC[C@H](O)CN3C(=O)Nc3ccc(Cl)cc3)O2)c1 | active
5 | C[C@@H]1CN([C@H](C)CO)C(=O)c2cccc(NC(=O)Nc3cccc4ccccc34)c2O[C@@H]1CN(C)Cc1ccc(Oc2ccccc2)cc1 | inactive
6 | Cc1noc(C)c1S(=O)(=O)N(C)C[C@H]1Oc2ccc(NC(=O)Cc3cn(C)c4ccccc34)cc2CC(=O)N([C@@H](C)CO)C[C@H]1C | inactive
7 | C[C@@H]1CCCCO[C@H](CN(C)C(=O)Nc2ccc(F)cc2)[C@@H](C)CN([C@H](C)CO)C(=O)c2cc(NC(=O)Nc3ccccc3)ccc2O1 | inactive
8 | C[C@@H]1CCCCO[C@H](CN(C)Cc2ccc(C(F)(F)F)cc2)[C@H](C)CN([C@@H](C)CO)C(=O)c2cc(NC(=O)Nc3ccc(C(F)(F)F)cc3)ccc2O1 | active
9 | C[C@H](CO)N1C[C@H](C)[C@H](CN(C)Cc2ccc3c(c2)OCO3)Oc2ccc(NS(C)(=O)=O)cc2C1=O | inactive
10 | CCCN(C)C[C@@H]1OCCCC[C@H](C)Oc2ccc(NC(=O)Nc3ccc(C(F)(F)F)cc3)cc2C(=O)N([C@@H](C)CO)C[C@@H]1C | inactive
11 | C[C@@H]1CN([C@@H](C)CO)C(=O)c2cccc(NC(=O)c3nc4ccccc4s3)c2O[C@H]1CN(C)Cc1ccc(C(=O)Nc2ccccc2N)cc1 | inactive
12 | C[C@@H]1CN([C@@H](C)CO)C(=O)Cc2cc(NC(=O)Nc3cccc4ccccc34)ccc2O[C@H]1CN(C)Cc1ccccc1 | inactive
13 | C[C@H](CO)N1C[C@H](C)[C@@H](CN(C)Cc2ccc(C(F)(F)F)cc2)OCCCC[C@H](C)Oc2ccc(NC(=O)C3CCCCC3)cc2C1=O | inactive
14 | C[C@H]1CN([C@@H](C)CO)C(=O)c2cccc(NC(=O)Nc3cccc4ccccc34)c2O[C@@H]1CN(C)S(=O)(=O)c1cccs1 | inactive
15 | C[C@@H]1CN([C@@H](C)CO)S(=O)(=O)c2ccc(-c3cncnc3)cc2O[C@H]1CN(C)C(=O)NC1CCCC1 | inactive
16 | C[C@@H]1CN([C@H](C)CO)C(=O)c2cccc(N(C)C)c2O[C@H]1CN(C)S(C)(=O)=O | inactive
17 | C[C@@H]1CN([C@@H](C)CO)C(=O)c2cccc(NS(=O)(=O)c3ccc(Cl)cc3)c2O[C@@H]1CN(C)Cc1ccc(C(=O)Nc2ccccc2N)cc1 | active
18 | Cc1ccc(S(=O)(=O)Nc2ccc3c(c2)C(=O)N([C@@H](C)CO)C[C@@H](C)[C@H](CN(C)S(=O)(=O)c2ccc(Cl)cc2)OCCCC[C@@H](C)O3)cc1 | inactive
19 | O=c1cc(-c2ccccc2)oc2ccc(O)cc12 | inactive
20 | Cc1noc(C)c1S(=O)(=O)N(C)C[C@@H]1OCCCC[C@H](C)Oc2ccc(NC(=O)Nc3ccccc3)cc2C(=O)N([C@@H](C)CO)C[C@H]1C | inactive
21 | COc1ccc([Si](C)(C)[C@H]2[C@H](CCn3cc(CCO)nn3)O[C@@]3(C(=O)N(C)c4ccccc43)[C@@H]2C)cc1 | inactive
22 | C[C@H]1CN([C@@H](C)CO)C(=O)c2cc(NS(=O)(=O)c3ccc(F)cc3)ccc2O[C@@H]1CN(C)CC1CC1 | inactive
23 | C[C@@H]1CN([C@@H](C)CO)C(=O)c2cccc(NS(=O)(=O)c3ccc(F)cc3)c2O[C@H]1CN(C)Cc1ccc(Oc2ccccc2)cc1 | inactive
24 | C[C@H]1CN([C@@H](C)CO)C(=O)c2cc(NS(=O)(=O)c3cn(C)cn3)ccc2O[C@H]1CN(C)S(=O)(=O)c1ccccc1 | inactive

Row | SMILES | cytotoxicity call
25 | C[C@@H]1CN([C@@H](C)CO)C(=O)c2cc(NC(=O)Nc3ccccc3)ccc2O[C@H]1CN(C)Cc1ccc(C(F)(F)F)cc1 | inactive
26 | C[C@@H]1CN([C@H](C)CO)C(=O)c2cc(NC(=O)Cn3cnnn3)ccc2O[C@H]1CN(C)C(=O)NC1CCCCC1 | inactive
27 | CCn1cc(C(=O)O)c(=O)c2cc(F)c(N3CCNC(C)C3)c(F)c21.Cl (configuration not stated) | inactive
28 | CC(C)CC#Cc1ccc2c(c1)O[C@H](CN(C)C(=O)c1cccnc1)[C@@H](C)CN([C@@H](C)CO)S2(=O)=O | inactive
29 | Nc1ncn(C2OC(CO)C(O)C2O)c(=O)n1 (configuration not stated) | active
30 | C[C@@H]1CN([C@@H](C)CO)C(=O)c2cccc(NC(=O)C3CCCCC3)c2O[C@@H]1CN(C)Cc1ccc(C(F)(F)F)cc1 | inactive
31 | C/C(=C\C(=O)OCCCCCCCCC(=O)O)C[C@@H]1OC[C@H](C[C@@H]2O[C@H]2[C@@H](C)[C@H](C)O)[C@@H](O)[C@H]1O | inactive
32 | C[C@@H]1CN([C@@H](C)CO)C(=O)c2cc(NS(=O)(=O)c3cn(C)cn3)ccc2O[C@H]1CN(C)S(C)(=O)=O | active
33 | C[C@H](CO)N1C[C@H](C)[C@@H](CN(C)C(=O)C2CC2)Oc2ncc(-c3ccc(C(=O)N(C)C)cc3)cc2C1=O | inactive
34 | C[C@@H]1CCCCO[C@@H](CN(C)S(=O)(=O)c2ccc(Cl)cc2)[C@H](C)CN([C@@H](C)CO)C(=O)c2cc(NS(=O)(=O)c3ccc(Cl)cc3)ccc2O1 | inactive
35 | COc1ccc([C@H]([C@H](Cc2ccccc2)OC(C)=O)N(CC#C[C@@H](O)c2ccccc2)[C@@H](Cc2ccccc2)C(OC)OC)cc1 | active
36 | C[C@@H]1CN([C@@H](C)CO)C(=O)Cc2cc(NC(=O)CCCCCC(=O)Nc3ccccc3N)ccc2O[C@@H]1CN(C)Cc1ccc(Oc2ccccc2)cc1 | active
37 | CC(C)NC(=O)N(C)C[C@H]1Oc2c(NS(=O)(=O)c3ccccc3)cccc2C(=O)N([C@H](C)CO)C[C@H]1C | active
38 | O=C(C[C@H]1CC[C@@H]2[C@H](COC[C@H](O)CN2C(=O)c2cnccn2)O1)N1CCN(c2ccccc2)CC1 | inactive
39 | COc1ccc(-c2cnc3c(c2)C(=O)N([C@H](C)CO)C[C@H](C)[C@@H](CN(C)C(=O)Cc2ccccn2)O3)cc1 | inactive
40 | CC(C)NC(=O)Nc1ccc2c(c1)CC(=O)N([C@H](C)CO)C[C@@H](C)[C@@H](CN(C)Cc1ccc(-c3ccccc3)cc1)O2 | active
41 | O=C1CN(S(=O)(=O)Cc2ccccc2)C[C@H]2[C@H](c3ccc(C#Cc4ccc(F)cc4)cc3)[C@H](CO)N12 | inactive
42 | C[C@@H]1CCCCO[C@@H](CN(C)C(=O)c2ccccc2)[C@@H](C)CN([C@@H](C)CO)C(=O)c2cc(NC(=O)c3ccccc3)ccc2O1 | inactive
43 | Cc1ccc(CN)cc1Cl | inactive
44 | COc1ccccc1CN(C)C[C@H]1OCc2ccccc2-c2c(n(C)c3ccccc23)C(=O)N([C@H](C)CO)C[C@@H]1C | active
45 | COc1ccc(S(=O)(=O)N(C)C[C@H]2OCCCC[C@H](C)Oc3ccc(NC(=O)Nc4ccc5c(c4)OCO5)cc3C(=O)N([C@H](C)CO)C[C@H]2C)cc1 | inactive
46 | Cc1noc(C)c1NC(=O)N[C@H]1C=C[C@H](CC(=O)N2CCN(C)CC2)O[C@H]1CO | inactive
47 | C[C@H]1CN([C@@H](C)CO)C(=O)c2cccc(NC(=O)Nc3ccc(F)cc3)c2O[C@H]1CN(C)Cc1ccc(Cl)c(Cl)c1 | inactive
48 | C[C@@H]1CN([C@@H](C)CO)C(=O)c2cc(NC(=O)CCCN(C)C)ccc2O[C@H]1CN(C)S(=O)(=O)c1cccs1 | inactive

Row | SMILES | cytotoxicity call
49 | C[C@@H]1CN([C@@H](C)CO)C(=O)c2cc(NC(=O)Nc3ccc(C(F)(F)F)cc3)ccc2O[C@@H](C)CCCCO[C@H]1CN(C)Cc1ccc(Cl)c(Cl)c1 | inactive
50 | COc1ccccc1NC(=O)N(C)C[C@H]1Oc2cc(Br)ccc2S(=O)(=O)N([C@@H](C)CO)C[C@H]1C | inactive
51 | COc1ccc(NC(=O)Nc2cccc3c2O[C@H](CN(C)Cc2ccc(Oc4ccccc4)cc2)[C@H](C)CN([C@@H](C)CO)C3=O)cc1 | inactive
52 | C[C@@H]1CN([C@@H](C)CO)C(=O)c2cccc(NS(=O)(=O)c3ccccc3)c2O[C@H]1CN(C)S(=O)(=O)c1cccs1 | inactive
53 | O=[N+]([O-])c1ncn(Cc2ccccn2)n1 | inactive
54 | CN1C(=O)c2cc(NC(=O)c3cscn3)ccc2OC[C@@H]2O[C@H](CC(=O)N3CCOCC3)CC[C@H]21 | inactive
55 | CCOc1cc2ncc(C#N)c(Nc3ccc(OCc4ccccn4)c(Cl)c3)c2cc1NC(=O)/C=C/[C@H]1CCCN1C | active
56 | CNc1ccc(-c2nc(N3CCOCC3)c3sc(CN(C)c4ncc(C(=O)NO)cn4)cc3n2)cn1 | active
57 | C[C@@H]1CCCCO[C@H](CN(C)Cc2ccc(Cl)c(Cl)c2)[C@@H](C)CN([C@H](C)CO)C(=O)c2cc(NC(=O)Nc3ccccc3)ccc2O1 | inactive
58 | C[C@@H]1CN([C@H](C)CO)C(=O)c2cc(NC(=O)Cc3ccccc3)ccc2O[C@@H]1CN(C)C(=O)Nc1cccc2ccccc12 | inactive
59 | O=C(C[C@H]1CC[C@H]2[C@@H](COC[C@@H](O)CN2S(=O)(=O)c2ccccc2Cl)O1)NCCc1ccncc1 | inactive
60 | C[C@H]1CCCCO[C@@H](CN(C)Cc2ccc(C(F)(F)F)cc2)[C@@H](C)CN([C@@H](C)CO)C(=O)c2cc(NC(=O)c3ccccc3)ccc2O1 | active
61 | C[C@@H]1CN([C@@H](C)CO)C(=O)c2cc(NS(=O)(=O)c3ccc(Cl)cc3)ccc2O[C@@H](C)CCCCO[C@@H]1CN(C)C(=O)Nc1ccc(C(F)(F)F)cc1 | inactive
62 | C[C@@H]1CN([C@H](C)CO)C(=O)c2cc(NS(=O)(=O)c3ccc(Cl)cc3)ccc2O[C@@H](C)CCCCO[C@@H]1CN(C)Cc1ccc(Cl)c(Cl)c1 | active
63 | Cc1noc(C)c1S(=O)(=O)Nc1ccc2c(c1)CC(=O)N([C@H](C)CO)C[C@H](C)[C@@H](CN(C)S(=O)(=O)c1ccc(Cl)cc1)O2 | inactive
64 | COc1ccc(NC(=O)N(C)C[C@H]2Oc3ccc(NS(=O)(=O)c4cn(C)cn4)cc3CC(=O)N([C@@H](C)CO)C[C@@H]2C)cc1 | inactive
65 | C[C@@H]1CN([C@@H](C)CO)S(=O)(=O)c2ccc(-c3ccc(F)cc3)cc2O[C@H]1CN(C)C(=O)C1CCOCC1 | inactive
66 | O=C(C[C@H]1CC[C@H]2[C@@H](COC[C@@H](O)CN2C(=O)Nc2ccc(C(F)(F)F)cc2)O1)NCCc1ccncc1 | inactive
67 | COc1ccc2oc(C(C)=O)cc2c1 | inactive
68 | C[C@H](CO)N1C[C@H](C)[C@@H](CN(C)Cc2ccc(-c3ccccc3)cc2)Oc2ccc(NS(=O)(=O)c3ccc(F)cc3)cc2C1=O | active
69 | CC(C)NC(=O)N(C)C[C@@H]1Oc2c(NS(=O)(=O)c3ccc(F)cc3)cccc2C(=O)N([C@H](C)CO)C[C@@H]1C | inactive
70 | Cc1noc(C)c1NC(=O)Nc1ccc2c(c1)C(=O)N([C@@H](C)CO)C[C@@H](C)[C@H](CN(C)CC1CC1)OCCCC[C@H](C)O2 | inactive
71 | COc1ccccc1S(=O)(=O)N1C[C@@H](O)COC[C@@H]2O[C@H](CC(=O)O)CC[C@H]21 | inactive
72 | Nc1ccccc1S(N)(=O)=O | inactive
